# From the supplement of paper PMC6897291
# Where a name gives a salt, the structure may show the parent alone.
# Columns and labels:
# RIVA [1] = experiment: growth inhibition by drug plus 177Lu-lilotomab satetraxetan (1 - RLU/untreated control) (fraction); higher = stronger inhibition; conditions: 177Lu-lilotomab satetraxetan 0.5 ug/ml
# How it was run: (§1)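 Compound doses on the pre-printed Selleck Cambridge Cancer Compound library plates were 10/100 nM for RIVA cells and 10/1,000 nM for U-2932 cells, seeded at 3,000 cells/well. Before seeding, cells were washed after 18 h with or without a radiolabelled anti-CD37 antibody conjugate (~600 MBq/mg; 0.5 µg/ml RIVA, 1 µg/ml U-2932). Growth inhibition was derived from RealTime-Glo luminescence relative to untreated no-drug control wells. Readings were taken daily starting on day 3, each after 1 h at 37°C, and each well's RLU was divided by the mean of 48 such wells per plate and subtracted from 1.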
# U-2932 [2] = experiment: growth inhibition by drug alone (1 - RLU/untreated control) (fraction); higher = stronger inhibition; conditions: 177Lu-lilotomab satetraxetan 0 ug/ml
# How it was run: as §1
# RIVA [3] = experiment: as above; conditions: 177Lu-lilotomab satetraxetan 0 ug/ml
# How it was run: as §1
# U-2932 [4] = experiment: growth inhibition by drug plus 177Lu-lilotomab satetraxetan (1 - RLU/untreated control) (fraction); higher = stronger inhibition; conditions: 177Lu-lilotomab satetraxetan 1 ug/ml
# How it was run: as §1
SMILES,"growth inhibition by drug plus 177Lu-lilotomab satetraxetan (RIVA [1]; 100 nM, time (day): 5)","growth inhibition by drug plus 177Lu-lilotomab satetraxetan (RIVA [1]; 100 nM, time (day): 6)","growth inhibition by drug alone (U-2932 [2]; 10 nM, time (day): 3)","growth inhibition by drug alone (U-2932 [2]; 10 nM, time (day): 4)","growth inhibition by drug alone (U-2932 [2]; 10 nM, time (day): 5)","growth inhibition by drug alone (U-2932 [2]; 10 nM, time (day): 6)","growth inhibition by drug alone (U-2932 [2]; 1000 nM, time (day): 3)","growth inhibition by drug alone (U-2932 [2]; 1000 nM, time (day): 4)","growth inhibition by drug alone (U-2932 [2]; 1000 nM, time (day): 5)","growth inhibition by drug alone (U-2932 [2]; 1000 nM, time (day): 6)","growth inhibition by drug alone (RIVA [3]; 10 nM, time (day): 3)","growth inhibition by drug alone (RIVA [3]; 10 nM, time (day): 4)","growth inhibition by drug alone (RIVA [3]; 10 nM, time (day): 5)","growth inhibition by drug alone (RIVA [3]; 10 nM, time (day): 6)","growth inhibition by drug alone (RIVA [3]; 100 nM, time (day): 3)","growth inhibition by drug alone (RIVA [3]; 100 nM, time (day): 4)","growth inhibition by drug alone (RIVA [3]; 100 nM, time (day): 5)","growth inhibition by drug alone (RIVA [3]; 100 nM, time (day): 6)","growth inhibition by drug plus 177Lu-lilotomab satetraxetan (U-2932 [4]; 10 nM, time (day): 3)","growth inhibition by drug plus 177Lu-lilotomab satetraxetan (U-2932 [4]; 10 nM, time (day): 4)","growth inhibition by drug plus 177Lu-lilotomab satetraxetan (U-2932 [4]; 10 nM, time (day): 5)","growth inhibition by drug plus 177Lu-lilotomab satetraxetan (U-2932 [4]; 10 nM, time (day): 6)","growth inhibition by drug plus 177Lu-lilotomab satetraxetan (U-2932 [4]; 1000 nM, time (day): 3)","growth inhibition by drug plus 177Lu-lilotomab satetraxetan (U-2932 [4]; 1000 nM, time (day): 4)","growth inhibition by drug plus 177Lu-lilotomab satetraxetan (U-2932 [4]; 1000 nM, time (day): 5)","growth inhibition by drug plus 177Lu-lilotomab satetraxetan (U-2932 [4]; 1000 nM, time (day): 6)","growth inhibition by drug plus 177Lu-lilotomab satetraxetan (RIVA [1]; 10 nM, time (day): 3)","growth inhibition by drug plus 177Lu-lilotomab satetraxetan (RIVA [1]; 10 nM, time (day): 4)","growth inhibition by drug plus 177Lu-lilotomab satetraxetan (RIVA [1]; 10 nM, time (day): 5)","growth inhibition by drug plus 177Lu-lilotomab satetraxetan (RIVA [1]; 10 nM, time (day): 6)","growth inhibition by drug plus 177Lu-lilotomab satetraxetan (RIVA [1]; 100 nM, time (day): 3)","growth inhibition by drug plus 177Lu-lilotomab satetraxetan (RIVA [1]; 100 nM, time (day): 4)"
OCCn1cc(-c2cnc3nnn(Cc4ccc5ncccc5c4)c3n2)cn1,0.467,0.46,–,–,–,–,–,–,–,–,–,–,–,–,–,–,–,–,–,–,–,–,–,–,–,–,–,–,–,–,–,–
O=C1c2ccccc2C(=O)c2c(NCCc3ccc(O)cc3)ccc(NCCc3ccc(O)cc3)c21,0.433,0.44,-0.0815,-0.112,-0.157,-0.425,-0.127,-0.129,-0.138,-0.403,-0.237,-0.358,-0.539,-0.808,-0.77,-0.807,-0.893,-1.08,-0.127,-0.0794,-0.054,-0.0701,-0.11,-0.0952,-0.0582,0.044,0.317,0.429,0.456,0.479,0.329,0.437
N#CC(c1ccnc(NCCc2cccnc2)n1)c1nc2ccccc2s1 (centres undefined) [JNK Inhibitor V],0.381,0.353,-0.0956,-0.056,-0.0395,0.0624,-0.154,-0.122,-0.116,-0.143,-0.285,-0.269,-0.297,-0.462,-0.33,-0.412,-0.338,-0.441,-0.113,-0.0825,-0.0367,0.103,-0.0869,-0.00408,0.0113,0.0923,0.255,0.419,0.467,0.481,0.265,0.376
CC(C)n1c(/C=C/C(O)CC(O)CC(=O)O)c(-c2ccc(F)cc2)c2ccccc21 (centres undefined) [Fluvastatin sodium (Lescol)],0.53,0.525,0.0449,-0.0165,-0.0177,0.0304,-0.0194,-0.0389,-0.0543,0.0255,-0.148,-0.159,-0.189,-0.293,-0.27,-0.311,-0.385,-0.508,-0.0533,0.0114,0.0651,0.148,0.00838,0.0135,0.0456,0.221,0.511,0.544,0.565,0.555,0.516,0.511
O=C(O)Cc1cccc(OCCCN(Cc2cccc(C(F)(F)F)c2Cl)CC(c2ccccc2)c2ccccc2)c1,0.874,0.893,0.116,0.0747,-0.121,-0.11,0.111,0.127,-0.0348,-0.224,0.0962,0.115,0.0874,-0.0108,0.667,0.512,0.515,0.524,0.0517,0.0894,0.143,0.142,0.162,0.224,0.223,0.228,0.667,0.666,0.678,0.677,0.86,0.858
O=C(Nc1ccccc1-c1cn2c(CN3CCNCC3)csc2n1)c1cnc2ccccc2n1,0.516,0.514,0.102,0.0775,-0.0151,-0.0612,0.0868,0.0879,0.00704,-0.1,0.0628,0.0902,0.0591,-0.163,-0.0368,-0.02,-0.0409,-0.193,0.0225,0.0594,0.101,0.14,0.141,0.171,0.103,0.146,0.404,0.522,0.563,0.562,0.418,0.513
Cc1nnc(C(C)C)n1C1C[C@H]2CC[C@@H](C1)N2CC[C@H](NC(=O)C1CCC(F)(F)CC1)c1ccccc1 (stereo in doubt) [Maraviroc],0.587,0.584,0.125,0.118,0.0854,-0.0157,0.0827,0.0764,-0.0104,-0.122,0.071,0.0921,0.049,-0.0807,0.1,0.0864,0.0269,-0.0532,0.128,0.146,0.143,0.239,0.0251,0.112,0.105,0.201,0.542,0.609,0.618,0.645,0.545,0.593
N#CC[C@H](C1CCCC1)n1cc(-c2ncnc3[nH]ccc23)cn1,0.376,0.348,0.018,0.0281,-0.0548,-0.139,-0.0929,-0.0506,-0.111,-0.125,0.0229,-0.0212,-0.0792,-0.268,-0.143,-0.098,-0.128,-0.247,0.00599,0.0333,-0.193,0.112,-0.166,-0.0146,-0.0674,-0.122,0.32,0.445,0.469,0.488,0.269,0.379
COc1cccc2c1C(=O)c1c(O)c3c(c(O)c1C2=O)C[C@@](O)(C(=O)CO)C[C@@H]3O[C@H]1C[C@H](N)[C@@H](O)[C@H](C)O1 [Epirubicin Hydrochloride],0.949,0.967,0.0435,0.0793,0.0717,0.093,0.943,0.964,0.975,0.98,-0.0808,0.0051,0.0307,0.0473,0.436,0.719,0.848,0.91,0.24,0.323,0.39,0.484,0.965,0.977,0.982,0.986,0.734,0.792,0.829,0.863,0.887,0.93
C[C@@H]1C[C@H]2[C@@H]3CCC4=CC(=O)C=C[C@]4(C)[C@@]3(F)[C@@H](O)C[C@]2(C)[C@@]1(O)C(=O)CO [Dexamethasone],0.417,0.414,0.345,0.301,0.236,0.236,0.466,0.472,0.362,0.306,0.0365,0.0468,-0.018,-0.23,-0.0879,-0.051,-0.149,-0.312,0.277,0.301,0.26,0.353,0.422,0.466,0.406,0.431,0.415,0.467,0.484,0.498,0.362,0.429
CO[C@H]1C[C@@H]2CC[C@@H](C)[C@@](O)(O2)C(=O)C(=O)N2CCCC[C@H]2C(=O)O[C@H]([C@H](C)C[C@@H]2CC[C@@H](OCCO)[C@H](OC)C2)CC(=O)[C@H](C)/C=C(\C)[C@@H](O)[C@@H](OC)C(=O)[C@H](C)C[C@H](C)/C=C/C=C/C=C/1C [Everolimus (RAD001)],0.876,0.873,0.744,0.686,0.591,0.52,0.743,0.728,0.667,0.605,0.776,0.768,0.744,0.653,0.811,0.826,0.827,0.801,0.69,0.625,0.558,0.538,0.719,0.729,0.706,0.702,0.821,0.838,0.833,0.788,0.833,0.865
Nc1nccc(-c2ccc3noc(-c4ccc(Cl)cc4)c3c2)n1 [PIM-1 Inhibitor 2],0.524,0.507,0.154,0.0795,7.17e-05,-0.0865,0.121,0.133,0.0739,0.0111,0.115,0.126,0.0578,-0.0926,0.116,0.161,0.123,0.0468,0.0725,0.102,0.129,0.208,0.106,0.208,0.188,0.253,0.465,0.59,0.607,0.604,0.451,0.536
NC(=O)Nc1sc(-c2ccc(F)cc2)cc1C(N)=O,–,–,0.0734,0.0553,0.0297,-0.262,0.197,0.229,0.176,0.239,-0.0481,-0.0689,-0.274,-0.781,-0.446,-0.283,-0.285,-0.444,0.0182,0.0728,0.0938,0.118,0.334,0.356,0.397,0.502,0.484,0.574,0.584,0.586,0.259,0.411
